Assay results as given in PMC7819943, “Rice protein-binding microarrays: a tool to detect cis-acting elements near promoter regions in rice”.
The full ranking holds about 35,000 sequences; the median of “fluorescence intensity (a.u.)” is about 10,000, and the highest 2% start at about 52,000. This is one part of a sample in which the highest values are shown more often than they occur.

target: T1, OsWOX13 (Oryza sativa, UniProt Q5QMM3 1-267); assay: protein-binding microarray (RPBM); PBS, 2% BSA, 51.3 ng/ul salmon testes DNA, 50 uM zinc acetate, 200 nM TF, 25 C, 1 h; high values mean tight binding; conditions: protein: recombinant; tags: N-terminal polyhistidine and DsRed monomer fusion (pET32a); label: CyDye5-dUTP incorporated in the synthesized complementary strand; 3' TTTTT single-stranded linker to array surface; dsDNA, one strand shown
T1 sequence: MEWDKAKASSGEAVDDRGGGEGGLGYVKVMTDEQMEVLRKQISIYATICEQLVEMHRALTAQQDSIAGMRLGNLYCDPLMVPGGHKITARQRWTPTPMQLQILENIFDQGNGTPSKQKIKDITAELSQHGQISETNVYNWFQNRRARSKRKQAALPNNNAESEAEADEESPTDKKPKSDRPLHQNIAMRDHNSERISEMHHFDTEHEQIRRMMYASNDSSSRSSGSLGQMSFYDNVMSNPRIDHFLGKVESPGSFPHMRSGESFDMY
Summary of the method: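 A custom Agilent array was converted to double-stranded form by primer extension with Cy5-dUTP and blocked with 2% BSA. Protein at 200 nM in PBS with 2% BSA, salmon testes DNA and 50 µM zinc acetate was applied for 1 h at 25 °C, followed by washing. The proteins were polyhistidine–DsRed N-terminal fusions of transcription factors, expressed in E. coli BL21-CodonPlus and Ni–NTA-purified. The binding signal is per-feature fluorescence intensity (arbitrary units) from an Axon 4000B scanner.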

Sequence | binding signal
ACGCCATGATTGACAATGTGATGCTACAGTAAACATTTGCCGGAGTCACCTAGTGCAG | 53900 fluorescence intensity (a.u.)
CTGATTGGCCATGAGTCCAGAGATAGCATTGAACACAGGACGGAGTCACCTAGTGCAG | 32400 fluorescence intensity (a.u.)
TTTGATTAATTCAGTGCTTCCTTCCCGTTACATTACACTGCGGAGTCACCTAGTGCAG | 54000 fluorescence intensity (a.u.)
GCATCGGAATTTTGGATGTGATTGCCTGCATCGGATGGATCGGAGTCACCTAGTGCAG | 18200 fluorescence intensity (a.u.)
TCCCCTTGATTGATTGATCACCATTATTATAACATCCTCTCGGAGTCACCTAGTGCAG | 64400 fluorescence intensity (a.u.)
CATGAATTGGAAGATTTGATGCACTGATACTCCATGAAGACGGAGTCACCTAGTGCAG | 8060 fluorescence intensity (a.u.)
GGTTTAATTAATTAATCGCGCCAACCCAGATGCTAATCAGCGGAGTCACCTAGTGCAG | 50200 fluorescence intensity (a.u.)
TAGATTGATCGGACTAACCACCCCATTTTACACCATTTGCCGGAGTCACCTAGTGCAG | 20900 fluorescence intensity (a.u.)
GATGATGATGGATGCGATTGACTGATGAGACGTCTGCTAACGGAGTCACCTAGTGCAG | 50300 fluorescence intensity (a.u.)
TAAAATTAAGCTCCAAATAAACTATATAAAATTATGTATTCGGAGTCACCTAGTGCAG | 4090 fluorescence intensity (a.u.)
GTAATTGGGCTTTCTTTGGGTAGTTATCGCTGGGCTTAATCGGAGTCACCTAGTGCAG | 6360 fluorescence intensity (a.u.)
ATTAAATTTTAAAATTTAATTTTAAATTGATTTTGATATTCGGAGTCACCTAGTGCAG | 42600 fluorescence intensity (a.u.)
TTAGATAGATTAATATGTGATAGATCTTCACAAACAGACACGGAGTCACCTAGTGCAG | 54900 fluorescence intensity (a.u.)
CATAAATCATTTCTTTTGTTTTCAAACTAAGCATATTTGACGGAGTCACCTAGTGCAG | 4540 fluorescence intensity (a.u.)
ATATTTAATTTGATACTACCTATAAACCGCACAAGCTGCACGGAGTCACCTAGTGCAG | 16800 fluorescence intensity (a.u.)
TATTGATTTAATGAAACTAATTTGGTATTATAAATATTACCGGAGTCACCTAGTGCAG | 32200 fluorescence intensity (a.u.)
TGTCTGACTGACTGACTGGCTGCTGCTGCTGCTCATTCCTCGGAGTCACCTAGTGCAG | 23800 fluorescence intensity (a.u.)
CTAATTAATCCGTTATTAGCACATATGTGTTACTGTAGCACGGAGTCACCTAGTGCAG | 12200 fluorescence intensity (a.u.)
ATTAATTAAGTTACTGTGTTACTCCTAGCTACTCCTCCGTCGGAGTCACCTAGTGCAG | 22600 fluorescence intensity (a.u.)
TATCACTAATAATTTAGCTCAGTTTGACAAGACGGATATCCGGAGTCACCTAGTGCAG | 4380 fluorescence intensity (a.u.)
TAATCATGTTAAATTGATGTTATTAGATTTATCATTAAACCGGAGTCACCTAGTGCAG | 14900 fluorescence intensity (a.u.)
TCTAGCTATTAATTTGCTCTCATTTATAACTTAGCCGCTACGGAGTCACCTAGTGCAG | 6390 fluorescence intensity (a.u.)
TTGGTGATTGAATCTGAACATGCTGGCCTTTGGGATGACTCGGAGTCACCTAGTGCAG | 28400 fluorescence intensity (a.u.)
GTGTAATTTTGTTAGGAAATTTGGGTTTGAATCAGTGGAACGGAGTCACCTAGTGCAG | 12500 fluorescence intensity (a.u.)

Sequence | binding signal
TCAAAATCAGTTTGAGTAAATTTTATTTTGGTTCAACTTTCGGAGTCACCTAGTGCAG | 6800 fluorescence intensity (a.u.)
ATCGTAATAGAATATGTCACATTCGGTTTTGGCTCAAGTTCGGAGTCACCTAGTGCAG | 5710 fluorescence intensity (a.u.)
ATGTTCTTAGATTGATTAAGATTGTCAATTGATTACTCCACGGAGTCACCTAGTGCAG | 60500 fluorescence intensity (a.u.)
CATTTGATTGTATTTCCATCTTATTCTTAATCTGTATAAGCGGAGTCACCTAGTGCAG | 32100 fluorescence intensity (a.u.)
TTAATTATTTGAGCAAATTTAATGGGATGAGGGAATGATGCGGAGTCACCTAGTGCAG | 24800 fluorescence intensity (a.u.)
TCAATCAATTAATTAATTAATCGAATTGTGTTATATCTCTCGGAGTCACCTAGTGCAG | 51000 fluorescence intensity (a.u.)
CTATCTCATTGCTTAATTGGTCATATAATTGGGCTGAGTGCGGAGTCACCTAGTGCAG | 16900 fluorescence intensity (a.u.)
GTCTTAATTATATTTGATAATCAACTTTATCCTTGGTTTGCGGAGTCACCTAGTGCAG | 50800 fluorescence intensity (a.u.)
CCACCTCTAATGAAGAGGTGATTGCAACCATTCATCTCTTCGGAGTCACCTAGTGCAG | 12000 fluorescence intensity (a.u.)
GTTTAATATTTATAATTAATTTTCAAACATCCGATGTGATCGGAGTCACCTAGTGCAG | 19000 fluorescence intensity (a.u.)
CCTAATTAATCCATAGCACATGTTTACTGTAGCGTCACATCGGAGTCACCTAGTGCAG | 12400 fluorescence intensity (a.u.)
TTTCTAATTTCTTTCAGCATCGTATTAATGTCGATATTAACGGAGTCACCTAGTGCAG | 3250 fluorescence intensity (a.u.)
GCCTGATTAATTGATTAATTCTCCAGCTGCATCACATTGACGGAGTCACCTAGTGCAG | 63700 fluorescence intensity (a.u.)
GCTGTTTGATCCATAATTTATCCGCGCGTCGTCACTCCGACGGAGTCACCTAGTGCAG | 5840 fluorescence intensity (a.u.)
GAATCTTGAAATTGAGCTGATTAATTTTCTTCTTGTTGAGCGGAGTCACCTAGTGCAG | 11800 fluorescence intensity (a.u.)
TGAGCTGATTGATCGTCTGAAGGGTGTCTGATTGTCAAGTCGGAGTCACCTAGTGCAG | 52800 fluorescence intensity (a.u.)
TAGAATAAATTGATTTAATTAAATGTAACATTAAATATATCGGAGTCACCTAGTGCAG | 10100 fluorescence intensity (a.u.)
GATGATGGATTGGAAAGGCAAGTAAGCTGGAGTAGGTGGTCGGAGTCACCTAGTGCAG | 38000 fluorescence intensity (a.u.)
TAAAATTAGTCAAACTTAAAGCAGTTTGATTTTGACTAAACGGAGTCACCTAGTGCAG | 3740 fluorescence intensity (a.u.)
AATCAAATCATCTCATCAAAGTCCAATCCCGCTAGCTCCACGGAGTCACCTAGTGCAG | 9000 fluorescence intensity (a.u.)
CATTGATAGATTGCAAAAGCTAGCTGTCTGGGAGATGGTGCGGAGTCACCTAGTGCAG | 49500 fluorescence intensity (a.u.)
ACTTACAAATTTTGTACTCAATTGAGATGTGCTTCGATTGCGGAGTCACCTAGTGCAG | 5640 fluorescence intensity (a.u.)
ATATAATGGGCACTATGATTTGCTCTAAATATTGGTCATTCGGAGTCACCTAGTGCAG | 28800 fluorescence intensity (a.u.)
TGTCACATCACATCGATCATTGATTTCACTTTGATTCCTCCGGAGTCACCTAGTGCAG | 5220 fluorescence intensity (a.u.)
